Results filed as inconclusive are left out. Activity calls are given as the source filed them. The call rests on the fitted dose curve; in most records, active means well fitted activation curve with a large enough effect; inconclusive means small, poorly fitted or top-dose-only effect; inactive means no such curve, though single readings can be large or run the other way.
Potency means the concentration at half of the fitted maximal effect.

The nature of the assay: qHTS assay for re-activators of p53 using a Luc reporter: Hit Validation. Further: nearly all actives have a fitted effect of over 75% in size. On activation: 0% is about no effect. The conditions noted are these: p53-responsive luciferase reporter cells, luminescence, H1299 line expressing heat-sensitive Ala138Val p53; series mostly up to 46.1 µM; activation: at the top concentration. A digest of the protocol: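 H1299 (p53-null) cells stably carrying p53-A138V and a BP100-luciferase reporter, 1000 cells/well, treated 24 h at 37 deg C. Compounds at several concentrations, 1:5 dilution; nocodazole control; luminescence read after 10 min with detection reagent.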
Regarding `COc1ccc(-c2nc(-c3ccc(NC(=O)c4ccncc4)cc3)no2)cc1OC`, the “activation” value was -19.3% (inactive).

On to `Cc1cccc(NC(=O)/C=C/c2ccc(Cl)cc2)n1`, for which the Potency was 2.31 µM (active).

`COc1ccc(-c2nsc3c(N4CCCC4)ncnc23)cc1`: the Potency was 0.092 µM (active).

Consider `C/C(=N\NS(=O)(=O)c1ccc(Cl)cc1)c1ccc(NC(=O)c2ccco2)cc1`, for which the “activation” value was 24.5% (inactive).

Turning to `COC(=O)c1ccc(CSc2nnc(-c3c[nH]c4ccccc34)n2-c2ccccc2)cc1`, the “activation” value is 5.21% (inactive).

As to `C#CC(C)(CC)NC(=O)Cn1nnc(-c2ccc(S(C)(=O)=O)cc2)n1` (stereo unspecified), the “activation” value is -1.56% (inactive).

Consider `Cc1ccc2c(c1)sc1nc(=O)n(-c3cccc(Cl)c3)c(=O)n12`, for which the Potency was 8.2 µM (active).

For `CCOCC(=O)Nc1nc2ccc(OCC)cc2s1`, the Potency was 16.4 µM (active).

As to `COc1ccc2nc(NC(=O)Nc3ccccc3OC)sc2c1`, the Potency was 9.2 µM (active).

As for `O=C(CSc1nnc(-c2ccc(F)cc2)c2ccccc12)Nc1ccccc1`, the “activation” value was 30.7% (inactive).

`O=C(Nc1ccc(Br)cn1)c1cccc(-c2cc3ccccc3oc2=O)c1`: the Potency was 16.4 µM (active).

With `O=C(CC(=O)c1ccccc1O)c1cccc(F)c1`, the “activation” value was 22.4% (inactive).

For the compound `CC12CCC(C(=O)N(CSC(=S)N/N=C\c3ccccc3O)C1=O)C2(C)C` (stereo unspecified), the “activation” value was 5.73% (inactive).

Turning to `C/C(CC(C)C)=N\NC(=O)Nc1ccccc1`, the “activation” value was 29.2% (inactive).

For the compound `Cc1noc(C)c1COc1ccc(C(=O)NCCOc2ccccc2)cc1`, the “activation” value was 25% (inactive).

For `COc1cc(C(=S)N2CCOCC2)ccc1OC(=O)c1ccccc1C`, the “activation” value was -7.81% (inactive).

`O=C(Nc1ccc2ccccc2c1)c1ccc(Cl)cc1Cl`: the Potency was 0.291 µM (active).

Take `COc1ccc(-c2coc3cc(O[C@@H]4O[C@H](CO)[C@@H](O)[C@H](O)[C@H]4O)ccc3c2=O)cc1`: the Potency is 2.91 µM (active).

For `COCC(=O)Nc1nnc(COc2ccccc2)s1`, the “activation” value was 28.6% (inactive).

For the compound `O=C(Nc1cccnc1)c1ccc([N+](=O)[O-])s1`, the “activation” value was 17.2% (inactive).

Turning to `O=C(N/N=C/C1C(c2ccccc2)C1(Cl)Cl)c1cccc(Cl)c1` (stereo unspecified), the “activation” value was -6.77% (inactive).

These data come from PubChem BioAssay AID624305 (National Center for Advancing Translational Sciences (NCATS), 2012).
